Several values for one entry are separate records, joined by “and”; a condition that tells them apart may be missing. Equal entries are not always repeated. Over roughly 110,000 compounds, “z-score” has its median near -0.1; the highest 2% begin near 2. This excerpt belongs to a sample that is enriched for the highest values. Activity calls are given as the source filed them.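 Rule for the calls: active = z-score in the third read window above 3 or below -3; inactive = the rest.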
These compounds were tested against Metabotropic glutamate receptor 8 (Rattus norvegicus) (UniProt P70579) (assay: mGluR8 Gi/Go-coupled signaling modulation – cell-based, rat, thallium flux, HTS, primary screen (AID 488969)). Conditions: HEK293 rat mGluR8, GIRK (G protein-gated inwardly rectifying potassium channel) thallium flux, FluoZin2; at 10 µM; stronger effect = higher value; submaximal glutamate (EC20) added with thallium.
Chain of Metabotropic glutamate receptor 8 (Rattus norvegicus) (P70579 whole entry, looked up): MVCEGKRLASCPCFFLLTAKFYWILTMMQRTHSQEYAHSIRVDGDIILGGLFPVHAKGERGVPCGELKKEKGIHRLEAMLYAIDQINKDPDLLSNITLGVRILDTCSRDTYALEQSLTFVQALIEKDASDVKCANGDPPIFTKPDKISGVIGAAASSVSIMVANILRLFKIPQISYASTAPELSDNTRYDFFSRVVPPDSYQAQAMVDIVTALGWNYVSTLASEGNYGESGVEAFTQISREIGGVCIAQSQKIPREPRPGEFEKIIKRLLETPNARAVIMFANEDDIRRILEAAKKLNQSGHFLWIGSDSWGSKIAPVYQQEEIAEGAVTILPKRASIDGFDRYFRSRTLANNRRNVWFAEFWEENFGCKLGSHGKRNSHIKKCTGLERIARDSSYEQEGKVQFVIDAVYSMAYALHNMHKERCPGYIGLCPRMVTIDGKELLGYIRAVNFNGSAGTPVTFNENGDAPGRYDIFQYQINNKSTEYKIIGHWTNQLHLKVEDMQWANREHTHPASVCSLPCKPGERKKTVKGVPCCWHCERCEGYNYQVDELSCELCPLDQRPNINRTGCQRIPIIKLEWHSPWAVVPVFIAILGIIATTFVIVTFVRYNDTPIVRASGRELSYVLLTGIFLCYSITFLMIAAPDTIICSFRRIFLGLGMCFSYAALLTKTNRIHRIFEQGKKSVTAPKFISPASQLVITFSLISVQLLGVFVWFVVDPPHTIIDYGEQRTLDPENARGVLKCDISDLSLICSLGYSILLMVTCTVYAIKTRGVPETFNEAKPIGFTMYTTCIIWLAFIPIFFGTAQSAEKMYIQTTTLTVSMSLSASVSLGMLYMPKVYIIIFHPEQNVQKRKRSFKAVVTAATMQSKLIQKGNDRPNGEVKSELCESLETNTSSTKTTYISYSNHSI
In the case of `COc1ccc(-n2nc3ccccc3n2)cc1`, the z-score is reported as 0.249.
In the case of `O=C(NCc1ccco1)c1ccc(COc2cc(Cl)ccc2Cl)cc1`, the z-score is reported as 0.104.
In the case of `C=CCSc1nnc(NC(=O)CSc2ccccn2)s1`, the z-score is reported as -0.421.
For `CC12CCC(C(=O)N(CSC(=S)N/N=C\c3ccccc3Cl)C1=O)C2(C)C` (stereo not given), the z-score was 16.2 (active).
Work on `CCc1ccc(NC(=O)c2cc(C)on2)cc1` yielded a z-score of -0.546.
Work on `Cc1ccc(-c2ccc(CCC(=O)O)n2C(C)C)cc1` yielded a z-score of -0.00219.
Work on `O=C1c2ccccc2C(O)N1c1ccc(Cl)cc1` (stereo not given) yielded a z-score of -0.698.
Compound `O=C(CN(Cc1cccs1)C(=O)CNS(=O)(=O)c1ccc(F)cc1)NCc1ccco1` has a z-score of -0.317.
For `Cc1ccccc1-c1nc(CN2CCC(C(=O)NCC3CCCO3)CC2)c(C)o1` (stereo not given), the z-score was -0.924.
Compound `O=C(CSc1ccc2nnc(-c3ccc(Cl)cc3)n2n1)N1CCCc2ccccc21` has a z-score of 0.00121.
In the case of `CCC(=O)c1ccc(N2CCCC2)c(F)c1`, the z-score is reported as 0.0378.
Compound `O=C(O)/C=C/c1cn(-c2ncc(C(F)(F)F)cc2Cl)c2ccccc12` has a z-score of -0.0759.
For `Cc1ncsc1CCOC(=O)C1C2CC3CC(C2)CC1C3` (stereo not given), the z-score was 0.00939.
`CCCCCCC1CC(CSc2ncn[nH]2)OC1=O` (stereo not given) showed a z-score of -0.0128.
`COC(=O)CSc1cnc2ccccc2n1` was tested, and the z-score was 0.141.
`Nc1nonc1C(=O)NCCNCc1cc(Br)ccc1OCc1ccccc1F` was tested, and the z-score was 4.61 (active).
`CC(C)CN(/C=N/c1sc2c(c1C#N)CCCCC2)CC(C)C` gave a z-score of 2.9.
`CCc1cc2c(SCC(=O)c3ccccc3)ncnc2s1` gave a z-score of 0.275.
Compound `Cc1ccccc1NC(=O)C1CCCN1S(=O)(=O)c1cccc2cccnc12` (stereo not given) has a z-score of -0.0844.
Compound `CC1(C)CC(=O)C2=C(C1)N(Cc1ccco1)C(=O)C2(NC(=O)c1ccc(Cl)cc1Cl)C(F)(F)F` (stereo not given) has a z-score of -0.289.
For `O=C(O)CC(=O)NC12CC3CC(CC(C3)C1)C2`, the z-score was -0.251 and -0.244.
With `O=C(NCc1cc(C(F)(F)F)cc(C(F)(F)F)c1)C1CC(c2c(Cl)cccc2Cl)=NO1` (stereo not given) the z-score was -0.111.
With `O=C(COC(=O)CCC1CCCC1)Nc1ccccc1Sc1ccccc1` the z-score was -0.2.
`Cc1ccc(S(=O)(=O)NNc2nc3ccccc3nc2C(F)(F)F)cc1` showed a z-score of -0.286.
With `O=C(N/N=C/c1ccc([N+](=O)[O-])s1)c1ccccc1Br` the z-score was -0.301.
With `CCCCCn1cnc2sc(CC)cc2c1=O` the z-score was -0.4.
`CCCc1nc(SCC(=O)N2CCC(Cc3ccccc3)CC2)c2c(=O)n(C)c(=O)n(C)c2n1` showed a z-score of 1.98.
In the case of `O=C(NCCN1CCCC1)c1ccc2c(=O)n(CCc3ccccc3)c(=O)[nH]c2c1`, the z-score is reported as 1.17.
`COc1ccc(C(=O)c2cn[nH]c2-c2cc(Cl)ccc2O)cc1` showed a z-score of -0.207.
Compound `COc1cccc(C(=O)Nc2ccccc2)c1` has a z-score of -0.0644.
Compound `COc1ccc(CC(=O)n2c(CC#N)nc3ccccc32)cc1OC` has a z-score of 0.0175.
In the case of `COc1ccc(-c2c[n+]3c4n2CCCCC4=C(c2ccc(Br)cc2)C3)cc1`, the z-score is reported as 1.54.
`C=CCn1c(SCC(=O)c2ccc(Cl)s2)nc2ccccc2c1=O` gave a z-score of -0.205.
For `COCC(=O)Nc1sc2c(c1C(=O)OC)CCC(C)C2` (stereo not given), the z-score was -0.444.
In the case of `Cc1ccc2nc(NC(=O)Cc3cccs3)sc2c1`, the z-score is reported as 0.542.
Work on `Cc1nnc(SCC(=O)NN2C(=O)NC3(CCCCC3)C2=O)s1` yielded a z-score of -0.0833.
In the case of `O=C(CS(=O)(=O)Cc1ccccc1)Nc1ccc(S(=O)(=O)N2CCOCC2)cc1`, the z-score is reported as -0.109.
For `CCOc1ccc(-n2c(C)nc3cc(C(=O)NCc4ccco4)ccc32)cc1`, the z-score was 0.364.
In the case of `CCOC(=O)CN1NC2(CCC(C)CC2)NC1=S` (stereo not given), the z-score is reported as -0.408.
`Cc1ccc(C)c(NS(=O)(=O)c2c(C)ccc3nsnc23)c1` showed a z-score of -0.891.
`CCOC(=O)N1CCC(NC(=O)c2cc3c(=O)n(C)c4ccccc4c3n2C)CC1` showed a z-score of -0.597.
`COc1ccc(-c2nc(CS(=O)(=O)CC(=O)NCCc3cc(OC)ccc3OC)c(C)o2)cc1` showed a z-score of -0.299.
With `COCCCn1c(=N)c(C(=O)NCc2ccc3c(c2)OCO3)cc2c(=O)n3ccccc3nc21` the z-score was -0.494.
With `COc1ccc(OCC(=O)Nc2cccc(OC)c2)cc1` the z-score was -0.532.
In the case of `O=C(Cc1ccccc1)Nc1nc(=O)c2ccccc2s1`, the z-score is reported as 5.11 (active).
In the case of `COc1ccccc1N1CCN(CC(=O)Nc2cc(F)ccc2C)CC1`, the z-score is reported as 0.0403.
`O=C(CC(=O)Nc1ccccn1)Nc1ccccn1` was tested, and the z-score was 4.08 (active).
In the case of `COc1ccc(NC(=O)/C=C/C(=O)O)cc1Cl`, the z-score is reported as 0.0641.
`Cc1ccc(C)c(NC(=O)c2cnn3ccccc23)c1` gave a z-score of -0.0235.
Compound `Cc1cc(C(=O)N/N=C2\CCCC(C)C2)n[nH]1` (stereo not given) has a z-score of -0.208.
Compound `Cc1ccc(NC(=S)NNc2ncc(C(F)(F)F)cc2Cl)cc1` has a z-score of 2.19.
For `C/C(=N\NC(=O)c1cc(Cl)ccc1O)c1ccc(Br)s1`, the z-score was 6.48 (active).
With `COc1ccc(OC)c(NC(=S)NCCC(c2ccccc2)c2ccccc2)c1` the z-score was -0.202.
`CCOC(=O)c1ccc(Oc2c(C)oc3cc(OS(C)(=O)=O)ccc3c2=O)cc1` showed a z-score of -0.214.
Compound `CC1(C(=O)NC23CC4CC(CC(C4)C2)C3)CC1(Cl)Cl` (stereo not given) has a z-score of -0.368.
Work on `O=C(Oc1ccnc2cc(Cl)ccc12)N1CCOCC1` yielded a z-score of -0.719.
For `Cc1cccc(NC(=S)NC(=O)c2cccs2)n1`, the z-score was 5.04 (active).
Compound `O=C(COc1cccc(Cl)c1)NNC(=S)Nc1ccccc1` has a z-score of 0.593.
`COc1cc(OC)cc(C(=O)NC(=S)NCCc2ccccc2)c1` showed a z-score of 2.08.
Compound `CN(C)c1ccc(/C=C/c2nnnn2-c2ccccc2)cc1` has a z-score of -0.556.
With `COc1cccc(-c2nnc(-c3ccc(C(F)(F)F)cc3)o2)c1` the z-score was -0.245.
With `CC(=O)c1cccc(NC(=S)NC(=O)c2cccc(Cl)c2)c1` the z-score was 8.71 (active).
With `CC(C)C(=O)Nc1cccc(NC(=S)NC(=O)c2ccc([N+](=O)[O-])cc2)c1` the z-score was -0.0455.
Compound `COc1ccc(C)cc1NC(=S)NNC(=O)c1ccccc1Cl` has a z-score of 0.678.
Compound `Cc1sc2ncnc(SCC(=O)NC(=O)NCc3ccco3)c2c1C` has a z-score of 2.66.
`COc1cc(C)c(NC(=S)Nc2ccc(Cl)c(Cl)c2)cc1OC` was tested, and the z-score was 0.396.
With `Cc1ccc(S(=O)(=O)N2CCCC2C(=O)Nc2cc(C)on2)cc1` (stereo not given) the z-score was 0.4.
In the case of `Cc1ccc(-c2[nH]n3c(=O)c4c(nc3c2C)CCCC4)cc1`, the z-score is reported as 11 (active).
For `Cn1nnc(NC(=O)CSc2nnnn2-c2ccc(F)cc2)n1`, the z-score was 0.0243.
In the case of `C=CCNC(=S)Nc1nc2c(cc1C(=O)OCC)CCCC2`, the z-score is reported as 7.76 (active).
`CCCC(=O)OCCNc1cc(SCCC(=O)OC)c2nonc2c1[N+](=O)[O-]` gave a z-score of -0.658.
`CCNC(=O)NC(=O)C(C)OC(=O)C1CCN(S(=O)(=O)c2ccc(C)c(C)c2)CC1` (stereo not given) gave a z-score of -0.143.
`CC(C)c1nc2ccccn2c1NC1CCCCC1` was tested, and the z-score was 0.45.
`COC(=O)CSc1n[nH]c(-c2ccncc2)n1` showed a z-score of 0.0349.
With `CS(=O)(=O)NCC(c1cccnc1)N1CCN(c2ccc(F)cc2)CC1` (stereo not given) the z-score was -0.636.
In the case of `O=C(N/N=C\c1cc(Br)c(Br)o1)c1cncc(Br)c1`, the z-score is reported as 9.73 (active).
`COC(=O)CSc1nc2ccccc2o1` was tested, and the z-score was -0.541.
For `COc1ccccc1N1CCN(S(=O)(=O)c2cccc3nsnc23)CC1`, the z-score was -0.393.
Work on `CCOc1nc(-c2ccc(Cl)cc2Cl)ccc1C#N` yielded a z-score of -0.211.
For `CC(=O)/C(=N\Nc1ccc(Cl)cc1Cl)Sc1cccc2cccnc12`, the z-score was 2.29.
